Each structure is given as a SMILES string. About 16,000 (4.4%) of roughly 360,000 compounds were called active. Not shown: some 9% with an inconclusive outcome. What follows is part of a selection rich in actives, with near analogues and random picks from the rest. Values without a mark were called inactive. The call rests on the fitted dose curve; in most records, active means well fitted inhibition curve with a large enough effect; inconclusive means small, poorly fitted or top-dose-only effect; inactive means no such curve, though single readings can be large or run the other way.
On the % scale 0 is the no-effect control and ±100 the full control effect; potency means the concentration at half of the fitted maximal effect.

Chain of Bromodomain adjacent to zinc finger domain protein 2B (Homo sapiens) (Q9UIF8 whole entry, looked up, the tested form may be a part): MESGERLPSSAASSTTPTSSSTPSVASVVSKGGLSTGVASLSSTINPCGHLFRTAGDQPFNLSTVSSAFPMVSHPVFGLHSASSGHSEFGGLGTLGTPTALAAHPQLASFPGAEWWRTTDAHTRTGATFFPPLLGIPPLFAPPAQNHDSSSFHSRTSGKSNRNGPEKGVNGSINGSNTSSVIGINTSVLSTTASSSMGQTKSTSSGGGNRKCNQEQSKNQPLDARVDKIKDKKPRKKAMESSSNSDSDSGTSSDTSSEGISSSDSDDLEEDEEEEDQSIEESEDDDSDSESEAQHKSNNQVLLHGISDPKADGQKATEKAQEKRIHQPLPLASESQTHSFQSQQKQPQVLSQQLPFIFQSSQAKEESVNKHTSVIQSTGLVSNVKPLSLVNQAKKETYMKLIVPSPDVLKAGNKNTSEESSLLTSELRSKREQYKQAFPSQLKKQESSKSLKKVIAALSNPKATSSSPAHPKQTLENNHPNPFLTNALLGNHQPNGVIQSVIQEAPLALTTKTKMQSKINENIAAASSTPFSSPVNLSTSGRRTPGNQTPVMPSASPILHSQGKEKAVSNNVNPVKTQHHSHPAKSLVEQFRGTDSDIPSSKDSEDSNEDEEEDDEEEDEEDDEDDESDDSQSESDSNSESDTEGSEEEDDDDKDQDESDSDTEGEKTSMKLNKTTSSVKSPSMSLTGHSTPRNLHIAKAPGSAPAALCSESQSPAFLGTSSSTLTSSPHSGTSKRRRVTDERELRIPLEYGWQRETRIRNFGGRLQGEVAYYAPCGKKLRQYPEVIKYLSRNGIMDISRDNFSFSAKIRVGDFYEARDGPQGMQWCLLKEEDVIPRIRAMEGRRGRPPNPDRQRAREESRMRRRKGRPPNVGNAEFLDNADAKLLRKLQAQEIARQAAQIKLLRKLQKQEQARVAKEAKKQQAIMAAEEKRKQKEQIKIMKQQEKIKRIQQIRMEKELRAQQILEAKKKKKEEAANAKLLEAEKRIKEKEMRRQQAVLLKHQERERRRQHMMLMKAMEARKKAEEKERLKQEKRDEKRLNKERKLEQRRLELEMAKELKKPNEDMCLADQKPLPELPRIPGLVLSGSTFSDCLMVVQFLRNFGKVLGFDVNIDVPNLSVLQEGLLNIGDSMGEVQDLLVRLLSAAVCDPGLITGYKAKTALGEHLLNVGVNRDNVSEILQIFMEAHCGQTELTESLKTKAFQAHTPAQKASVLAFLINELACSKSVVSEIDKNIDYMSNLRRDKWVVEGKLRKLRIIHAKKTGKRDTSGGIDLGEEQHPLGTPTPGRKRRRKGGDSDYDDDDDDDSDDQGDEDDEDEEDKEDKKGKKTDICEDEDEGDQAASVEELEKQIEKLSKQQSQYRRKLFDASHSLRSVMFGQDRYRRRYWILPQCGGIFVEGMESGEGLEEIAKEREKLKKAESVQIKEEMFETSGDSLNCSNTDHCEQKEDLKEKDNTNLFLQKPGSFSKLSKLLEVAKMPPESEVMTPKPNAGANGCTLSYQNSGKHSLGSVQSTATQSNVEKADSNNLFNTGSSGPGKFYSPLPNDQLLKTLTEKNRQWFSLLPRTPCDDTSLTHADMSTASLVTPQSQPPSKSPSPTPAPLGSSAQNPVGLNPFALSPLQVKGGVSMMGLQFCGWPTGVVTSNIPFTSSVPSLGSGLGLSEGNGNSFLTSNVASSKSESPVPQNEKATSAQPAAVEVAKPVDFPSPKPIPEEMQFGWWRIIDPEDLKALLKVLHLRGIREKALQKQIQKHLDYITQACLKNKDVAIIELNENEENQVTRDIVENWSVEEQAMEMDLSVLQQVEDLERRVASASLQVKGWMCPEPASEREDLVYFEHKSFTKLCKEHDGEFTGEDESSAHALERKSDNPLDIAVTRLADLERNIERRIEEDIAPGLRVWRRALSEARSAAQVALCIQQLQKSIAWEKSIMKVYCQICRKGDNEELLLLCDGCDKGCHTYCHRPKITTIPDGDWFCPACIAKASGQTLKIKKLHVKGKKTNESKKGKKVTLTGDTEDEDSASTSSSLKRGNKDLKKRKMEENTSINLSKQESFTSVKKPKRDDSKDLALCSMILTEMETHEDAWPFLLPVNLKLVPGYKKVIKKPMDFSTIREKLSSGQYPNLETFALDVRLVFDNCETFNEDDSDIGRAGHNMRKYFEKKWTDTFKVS

The assay has as its target Bromodomain adjacent to zinc finger domain protein 2B (Homo sapiens) (UniProt Q9UIF8). Kind of assay: qHTS Assay for Inhibitors of BAZ2B. Further: nearly all actives have a fitted effect of over 60% in size. The settings on record: AlphaScreen BAZ2B-H3K14Ac peptide displacement; series mostly up to 114 µM; activity change, negative = inhibition: at the top concentration. Summed up: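 Multi-concentration screen (max 110 uM) measuring displacement of acetylated histone H3 peptide from BAZ2B by AlphaScreen, using 50 nM protein, 50 nM peptide and 10 ug/mL streptavidin donor plus Ni-chelate acceptor beads.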
As for `COc1ccc(-c2nc(SCC(=O)N3CCCCC3C)n[nH]2)cc1` (centres undefined), the “activity change, negative = inhibition” value was 2.94%.
The same measure, in the same setting: then `CCc1ccccc1N(C)C(=O)C1CCCN(c2ncnc3onc(-c4ccc(F)cc4)c23)C1` (centres undefined), with 6.53% [at 57.1 µM]; and `CC1(C)CC(=O)C(N=Nc2ccc(S(=O)(=O)N3CCCCCC3)cc2)=C(O)C1`, with -3.64%.
Consider `Cc1cccc(CC(=O)Nc2cccc(-c3cn4cccnc4n3)c2)c1`, for which the “activity change, negative = inhibition” value was 3.65%.
Same read-out and setting: to `Cc1cc(N2CCN(S(=O)(=O)c3ccc(C)c(C)c3)CC2)c2ccccc2n1` belongs -35.4%; to `CCOc1ccc(N(Cc2ccccc2)C(=O)c2nc(S(C)(=O)=O)ncc2Cl)cc1`, -21.6%.
The same measure, in the same setting: to `Cc1ccc(C(=O)COC(=O)C(Cc2c[nH]c3ccccc23)NC(=O)c2ccc(Br)cc2)cc1` (centres undefined) belongs -3.33%.
Same read-out and setting: then `CC(=O)c1ccc(NC(c2ccc(F)cc2)c2nnc(-c3ccccc3)o2)cc1` (centres undefined), with -12.5%.
Take `CCc1ccc(OCC(=O)N(Cc2ccccc2)C2CCS(=O)(=O)C2)cc1` (centres undefined): the “activity change, negative = inhibition” value was 4.48%.
`CCn1nc(C(=O)Nc2ccc(N3CCOCC3)cc2)c2ccccc2c1=O`: the “activity change, negative = inhibition” value is -3.8%.
As to `COc1ccccc1N1CCN(C2C(=O)c3ccccc3N2C(C)=O)CC1` (centres undefined), the “activity change, negative = inhibition” value is -23.9%.
Still for that read-out and setting: then `Cc1ccccc1Nc1nnc(SCC(=O)c2cc3ccccc3o2)s1`, with -11.7%.
Still for that read-out and setting: then `CN(C)S(=O)(=O)N1CCN(c2ccc([N+](=O)[O-])cc2)CC1`, with -21.5%.
For `O=C(COC(=O)c1cnc(Cl)c(Cl)c1)NCc1ccco1`, the Potency is 50.1 µM (active).
As to `CCOc1cccc(C(=O)Nc2nnc(S(=O)(=O)N(C)c3ccc(C)cc3)s2)c1`, the “activity change, negative = inhibition” value is -2.91%.
Still for that read-out and setting: then `Cc1cccc(C)c1-n1ncc(C(=O)NCCCN2CCCCC2)c1C1CCN(C(=O)OC(C)(C)C)CC1`, with 3.65% [at 57.1 µM]; and `CCOc1ccccc1N(C)C(=O)c1cc2c(s1)-c1ccccc1OC2`, with 22%.
Still for that read-out and setting: to `CN1CCN(C2(CNC(=O)COc3ccc(C(C)(C)C)cc3)CCCCC2)CC1` belongs -24.8%; to `Cc1ccc2nc(COc3ccccc3NC(=O)Nc3ccc(F)c(Cl)c3)cc(=O)n2c1`, 0.153%.
As to `O=C(CS(=O)(=O)c1cccc2nsnc12)N1CCN(c2cccc(Cl)c2)CC1`, the “activity change, negative = inhibition” value is -28.5%.
On to `O=[N+]([O-])c1cc(Br)c(O)c(/C=N/Nc2nc3ccccc3s2)c1`, for which the Potency is 35.5 µM (active).
On to `CCOC(=O)N1CCN(CC(=O)Nc2ccc(F)cc2)CC1`, for which the “activity change, negative = inhibition” value was 1.87%.
For the compound `CCOC(=O)c1sc(=S)n(-c2cccc(OC)c2)c1N`, the Potency is 50.1 µM (active).
Regarding `CN1/C(=c2/s/c(=C3/C(=O)N(c4ccccc4)NC3=Nc3ccccc3)n(C)c2=O)C(C)(C)c2ccccc21`, the Potency was 10 µM (active).
With `NC(=O)CSc1nnc(NC(=O)c2ccc(Br)o2)s1`, the Potency was 56.2 µM (active).
Turning to `COc1ccccc1NC(=O)CN(c1ccccc1OC)S(=O)(=O)c1ccccc1`, the “activity change, negative = inhibition” value is -1.7%.
Same read-out and setting: then `Cc1ccc(N2CC(c3nnc(Cc4ccccc4Cl)o3)CC2=O)cc1` (centres undefined), with 0.975%; and `CCN1C(=O)c2ccccc2S(=O)c2ccc(C(=O)NCc3ccc(F)cc3)cc21` (centres undefined), with -14.5%.
Consider `S=c1[nH]nc(-c2cccs2)n1/N=C/c1cccs1`, for which the Potency result was “inactive”.
In the case of `Cc1ccc(C(=O)NC(=S)Nc2ccccc2C)cc1`, the Potency was 89.1 µM (active).
On the same count and under the same terms, then `c1ccc2c(C[n+]3csc4ccccc43)cccc2c1`, with 56.2 µM (active).
Consider `Cc1ccc(N2CCN(c3ccc(C)cc3)C2c2ccccn2)cc1`, for which the Potency was 50.1 µM (active).
For the compound `CCn1c2ccccc2c2cc(NC(=O)COc3ccc(C)cc3C)ccc21`, the “activity change, negative = inhibition” value is 2.19%.
Same read-out and setting: to `O=C(CNC(=O)c1ccc(F)cc1)c1ccccc1` belongs 11.6%.
As for `COc1ccc(-c2cc(NCc3ccc(F)cc3)n3cnnc3n2)cc1`, the “activity change, negative = inhibition” value was -2.56%.
`COc1cc(/C=N/NC(=O)c2cc(C)n(-c3ccc(F)cc3)c2C)cc(OC)c1O`: the “activity change, negative = inhibition” value was -35.5%.
On the same count and under the same terms, to `COc1ccccc1OCCOc1ccc(/C=C2\C(=N)N3N=C(C)SC3=NC2=O)cc1` belongs -25.9%.
On the same count and under the same terms, then `O=C(NC1CCCCC1)C1CCCN(S(=O)(=O)c2ccc(Br)s2)C1` (centres undefined), with -9.2%; and `N#Cc1ccsc1NC(=O)CN1CCN(S(=O)(=O)c2cc(Cl)ccc2Cl)CC1`, with -11.6%; and `O=C(CCCl)Nc1ccc(S(=O)(=O)NCc2ccco2)cc1`, with -31%.
For `CCc1ccccc1NC(=O)Cc1ccc(NC(=O)N2CCCCc3ccccc32)cc1`, the “activity change, negative = inhibition” value was -22.7%.
Same read-out and setting: then `Cc1cc(N2C(=O)C(O)=C(C(=O)c3ccc(C)o3)C2c2ccc(OCc3ccccc3)cc2)no1` (centres undefined), with -26.4%.
For the compound `Cc1ccsc1CN(C(=O)c1oc2ccc(Br)cc2c1C)C1CCS(=O)(=O)C1` (centres undefined), the “activity change, negative = inhibition” value is -15.3%.
Consider `c1ccc(-c2ccccc2OCCN2CCCCC2)cc1`, for which the Potency is 50.1 µM (active).
Turning to `O=c1[nH]c(NCCO)nnc1Cc1ccc(Cl)cc1`, the “activity change, negative = inhibition” value is -11.6%.
The same measure, in the same setting: to `Cc1nnc(SCC(=O)NCc2ccccc2Cl)c2nn(-c3ccccc3)c(C)c12` belongs -11.1%; to `O=S(=O)(NCCc1nnc2ccc(SCc3ccc(Cl)cc3Cl)nn12)c1ccccc1`, -33.8%.
With `Cc1ccc(CSCC(=O)N(C)CC(=O)Nc2ccc(C)cc2)cc1`, the “activity change, negative = inhibition” value is 1.11%.
Turning to `CCOc1ccc(C2c3[nH]c4ccccc4c3CCN2Cc2cccn2-c2ncccn2)cc1` (centres undefined), the Potency is 28.2 µM (active).

The record behind these values is PubChem BioAssay AID504333 (National Center for Advancing Translational Sciences (NCATS), 2011).
